In PubChem BioAssay (EPA / NIEHS):
Records with an inconclusive call do not appear. Active and inactive are the calls of the source. How the source made its calls, unless noted: active means hit-call score of the fitted dose curve at least 0.9, where 1 is the maximum; inconclusive means response in the unintended direction; inactive means score below 0.9.

Legend:
[1] = TOX21_p53_BLA_p2_viability: Viability Assessment in the Tox21 HCT-116 p53 Agonism Beta-lactamase Assay, Phase 2 (AID 2283591);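 further: compound exposure lasted 16 h at 37 °C; actives lower the ATP signal meaning cytotoxicity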
Procedure, shortened: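 HCT-116 p53-bla cells (4000/well) rested 5 h at 37C, then received compounds in DMSO (217-fold dilution) for 16 h at 37C, 5% CO2. After the CCF4 read, CellTiter-Glo was added; ATP luminescence was read after 30 min at room temperature.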

[2] = target: Cellular tumor antigen p53 (Homo sapiens) (UniProt P04637); assay: TOX21_p53_BLA_p2_ratio: Tox21 HCT-116 p53 Agonism Beta-lactamase Assay, Ratio, Phase 2 (AID 2283592)
Procedure, shortened: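 DMSO-normalized, positive-direction endpoint derived from the 460 nm/530 nm FRET ratio in HCT116 p53 beta-lactamase reporter cells exposed 16 h at 37C and loaded with CCF4-AM for 2 h.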

[3] = target: Cellular tumor antigen p53 (Homo sapiens) (UniProt P04637); assay: TOX21_p53_BLA_p3_ratio: Tox21 HCT-116 p53 Agonism Beta-lactamase Assay, Ratio, Phase 3 (AID 2283596)
Procedure, shortened: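 Cells were seeded at 4000/well, rested 5 h at 37C, then dosed with DMSO compound solutions (217-fold dilution) for 16 h. CCF4-AM substrate was loaded for 2 h at room temperature, and the 460/530 nm emission ratio was fitted for gain of signal versus DMSO.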

[4] = TOX21_p53_BLA_p4_viability: Viability Assessment in the Tox21 HCT-116 p53 Agonism Beta-lactamase Assay, Phase 4 (AID 2283597);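 further: hits lower the luminescence signal meaning cytotoxicity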
Procedure, shortened: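 In this multiplexed secondary endpoint, HCT116 cells (4000 per well, compound at 5 h, 16 h treatment) received CellTiter-Glo after the beta-lactamase read. Luminescence after 30 min RT reflects ATP, and falling signal marks cytotoxicity.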

[5] = target: Cellular tumor antigen p53 (Homo sapiens) (UniProt P04637); assay: TOX21_p53_BLA_p5_ratio: Tox21 HCT-116 p53 Agonism Beta-lactamase Assay, Ratio, Phase 5 (AID 2283599)
Procedure, shortened: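 HCT-116 cells carrying a p53-inducible beta-lactamase reporter were seeded at 4000 cells/well and dosed after 5 h with compound in DMSO (217-fold dilution). After 16 h at 37C, CCF4-AM substrate was added for 2 h, and the 460/530 nm emission ratio was scored as gain-of-signal versus DMSO.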

[6] = TOX21_p53_BLA_p5_viability: Viability Assessment in the Tox21 HCT-116 p53 Agonism Beta-lactamase Assay, Phase 5 (AID 2283600)
Procedure, shortened: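 Here cell health was gauged by ATP levels in wells holding 4000 cells, each treated 16 h with DMSO-delivered compounds at 217-fold dilution; reduced luminescence marked toxicity.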

[7] = target: Cellular tumor antigen p53 (Homo sapiens) (UniProt P04637); assay: TOX21_p53_BLA_p4_ratio: Tox21 HCT-116 p53 Agonism Beta-lactamase Assay, Ratio, Phase 4 (AID 2283601)
Procedure, shortened: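 HCT116 cells carrying an inducible beta-lactamase reporter were plated at 4000 cells/well, rested 5 h, then exposed to compounds in DMSO (217-fold dilution) for 16 h at 37C. CCF4-AM substrate was loaded 2 h at room temperature; 460/530 nm emission ratio scored gain-of-signal versus DMSO.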

[8] = CCTE_Shafer_MEA_dev_firing_rate_mean: CCTE's Neural Network Formation Assay for Mean Firing Rate, Shafer Lab (AID 2284031; active means hit-call score of the fitted dose curve at least 0.9, where 1 is the maximum; inactive means score below 0.9)
Procedure, shortened: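 Steps: seed rat cortical cells (1.5 x 10^5/well) with laminin on PEI-coated MEA; dose day 0; record DIV 5/7/9/12, full media and compound exchange after DIV 5 and 9 recordings; compute well-mean firing rate AUC.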

[9] = CCTE_Shafer_MEA_dev_per_burst_spike_percent: CCTE's Neural Network Formation Assay for Percent of Spikes in a Burst, Shafer Lab (AID 2284032; active means hit-call score of the fitted dose curve at least 0.9, where 1 is the maximum; inactive means score below 0.9)
Procedure, shortened: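 Value is trapezoidal AUC over recordings on days 5, 7, 9 and 12 of the well-mean fraction of spikes falling in single-electrode bursts; rat cortical cultures exposed continuously from plating, treatment renewed DIV 5 and 9, fitted downward against DMSO.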

[10] = CCTE_Shafer_MEA_dev_active_electrodes_number: CCTE's Neural Network Formation Assay for Number of Active Electrodes, Shafer Lab (AID 2284040)
Procedure, shortened: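 Counts electrodes per well firing at least 5 spikes/min, recorded on days 5, 7, 9 and 12 in rat cortical cultures dosed continuously from plating (treatment refreshed DIV 5, 9). Value is the area under the curve over recordings, fitted downward relative to DMSO.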

[11] = CCTE_Shafer_MEA_dev_burst_rate: CCTE's Neural Network Formation Assay for Burst Rate, Shafer Lab (AID 2284042; active means hit-call score of the fitted dose curve at least 0.9, where 1 is the maximum; inactive means score below 0.9)
Procedure, shortened: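 Primary rat cortical neurons on PEI-coated 48-well MEA plates (laminin added with cells at plating) (16 electrodes/well), exposed from plating to day 12, dosing renewed at DIV 5 and 9. Burst rate averaged over active electrodes, recorded DIV 5, 7, 9, 12, summarized as AUC; loss versus DMSO.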

[12] = CCTE_Shafer_MEA_dev_bursting_electrodes_number: CCTE's Neural Network Formation Assay for Number of Bursting Electrodes, Shafer Lab (AID 2284043)
Procedure, shortened: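 Counted: electrodes with burst rate ≥1 per 2 min in each well. Cells: primary rat cortex, 1.5 x 10^5/well, on 16-electrode MEA wells. Exposure: DIV 0–12, compound renewed DIV 5 and 9. Recording days 5, 7, 9, 12; AUC vs DMSO baseline.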

[13] = CCTE_Shafer_MEA_dev_per_burst_interspike_interval: CCTE's Neural Network Formation Assay for Burst Interspike Interval, Shafer Lab (AID 2284044; active means hit-call score of the fitted dose curve at least 0.9, where 1 is the maximum; inactive means score below 0.9)
Procedure, shortened: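 Spontaneous activity of maturing rat cortical networks is recorded on DIV 5, 7, 9 and 12 under chronic compound exposure beginning at plating. Endpoint: burst interspike interval well-mean, collapsed into trapezoidal AUC and fitted in the negative direction relative to DMSO.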

[14] = CCTE_Shafer_MEA_dev_burst_duration_mean: CCTE's Neural Network Formation Assay for Mean Burst Duration, Shafer Lab (AID 2284045; active means hit-call score of the fitted dose curve at least 0.9, where 1 is the maximum; inactive means score below 0.9)
Procedure, shortened: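 Network-formation assay in primary rat cortical neurons; treatment spans twelve days of development. Mean burst duration per well is integrated by trapezoidal AUC and fitted in the loss-of-signal direction against DMSO baseline.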

[15] = CCTE_Shafer_MEA_dev_interburst_interval_mean: CCTE's Neural Network Formation Assay for Mean Interburst Interval, Shafer Lab (AID 2284046; active means hit-call score of the fitted dose curve at least 0.9, where 1 is the maximum; inactive means score below 0.9;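 further: well-mean interburst interval of bursting electrodes as AUC over four recording days; curve fitted for decrease in interburst interval relative to DMSO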)
Procedure, shortened: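 Recordings on days 5, 7, 9 and 12 give well-mean interburst interval across actively bursting electrodes, summarized as area under the curve. Cultures: rat cortical neurons, continuous exposure from day 0, compound renewed at feeds; decrease analyzed versus DMSO.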

[16] = CCTE_Shafer_MEA_dev_inter_network_spike_interval_mean: CCTE's Neural Network Formation Assay for Mean Inter-network Spike Interval, Shafer Lab (AID 2284047; active means hit-call score of the fitted dose curve at least 0.9, where 1 is the maximum; inactive means score below 0.9)
Procedure, shortened: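 Primary rat cortical neurons on 16-electrode MEA wells, exposed from plating day 0 through DIV 12, compound renewed at DIV 5 and 9 media changes. Mean interval between network-spike peaks recorded DIV 5, 7, 9, 12; collapsed as trapezoidal AUC, fitted downward versus DMSO.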

[17] = CCTE_Shafer_MEA_dev_network_spike_number: CCTE's Neural Network Formation Assay for Number of Network Spikes, Shafer Lab (AID 2284048; active means hit-call score of the fitted dose curve at least 0.9, where 1 is the maximum; inactive means score below 0.9;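 further: synchronized bursts across electrodes counted on days 5 7 9 12 and integrated as AUC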)
Procedure, shortened: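 Extracellular recordings from 16-electrode wells track network formation in rat cortical cultures under continuous treatment from plating. The endpoint is network spike number, expressed as AUC across DIV 5–12 relative to DMSO vehicle.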

[18] = CCTE_Shafer_MEA_dev_network_spike_peak: CCTE's Neural Network Formation Assay for Mean Number of Electrodes in Network Spike, Shafer Lab (AID 2284049; active means hit-call score of the fitted dose curve at least 0.9, where 1 is the maximum; inactive means score below 0.9)
Procedure, shortened: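 Continuous 12-day exposure of rat cortical cultures, starting at plating, on MEA plates. Endpoint: electrodes participating in network-spike peaks, AUC across DIV 5–12, DMSO as negative control.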

[19] = CCTE_Shafer_MEA_dev_spike_duration_mean: CCTE's Neural Network Formation Assay for Mean Spike Duration, Shafer Lab (AID 2284051; active means hit-call score of the fitted dose curve at least 0.9, where 1 is the maximum; inactive means score below 0.9;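 further: mean network spike duration pooled as area under curve over DIV 5 to 12 recordings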)
Procedure, shortened: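 Primary rat cortical neurons on 16-electrode MEA wells (PEI-coated, laminin in plating drop), exposed from plating through DIV 12 with compound renewed at DIV 5 and 9. Mean network-spike duration recorded DIV 5, 7, 9, 12; trapezoidal AUC across days, DMSO baseline.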

[20] = CCTE_Shafer_MEA_dev_network_spike_duration_std: CCTE's Neural Network Formation Assay for Standard Deviation of Network Spike Duration, Shafer Lab (AID 2284052; active means hit-call score of the fitted dose curve at least 0.9, where 1 is the maximum; inactive means score below 0.9;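 further: area under curve of spike duration SD across recording days 5 to 12; hits are decreases in network spike duration SD versus DMSO vehicle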)
Procedure, shortened: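 Primary rat cortical neurons on PEI-coated 16-electrode MEA wells, exposed from plating day 0 through day 12 with compound renewed at DIV 5 and 9. Network spike duration SD recorded on days 5, 7, 9, 12, collapsed as trapezoidal AUC; loss-of-signal fit versus DMSO.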

[21] = CCTE_Shafer_MEA_dev_per_network_spike_spike_number_mean: CCTE's Neural Network Formation Assay for Mean Number of Spikes in a Network Spike, Shafer Lab (AID 2284053; active means hit-call score of the fitted dose curve at least 0.9, where 1 is the maximum; inactive means score below 0.9)
Procedure, shortened: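 Primary rat cortical neurons on 48-well, 16-electrode MEA plates were exposed from plating to DIV 12, with dosing renewed on DIV 5 and 9. Spikes per network spike (0.05 s peak window) were recorded on DIV 5, 7, 9 and 12 and collapsed as trapezoidal AUC versus DMSO.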

[22] = CCTE_Shafer_MEA_dev_per_network_spike_spike_percent: CCTE's Neural Network Formation Assay for Percent of Spikes in a Network Spike, Shafer Lab (AID 2284054; active means hit-call score of the fitted dose curve at least 0.9, where 1 is the maximum; inactive means score below 0.9)
Procedure, shortened: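 Developing networks of rat cortical neurons are dosed at day 0 and recorded extracellularly four times up to day 12. The endpoint is the area under the curve of percent spikes in network spikes, fitted in the negative direction relative to DMSO.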

[23] = CCTE_Shafer_MEA_dev_LDH: CCTE's Lactate Dehydrogenase Assay for Cytotoxicity in the Neural Network Formation Assay, Shafer Lab (AID 2284068);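 further: exposure for twelve days from plating with re-dosing on DIV 5 and 9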
Procedure, shortened: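 Primary rat cortical neurons were plated on PEI/laminin MEA plates and exposed from day 0 for twelve days, with compound renewed at DIV 5 and 9. Cytotoxicity was determined by spectrophotometric LDH assay relative to DMSO.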

[24] = CCTE_Shafer_MEA_dev_mutual_information_norm: CCTE's Neural Network Formation Assay for Mutual Information Normalization, Shafer Lab (AID 2284091; active means hit-call score of the fitted dose curve at least 0.9, where 1 is the maximum; inactive means score below 0.9)
Procedure, shortened: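 Exposure of primary rat cortical neurons began at plating and ran to DIV 12, with full media and treatment renewal after DIV 5 and 9 recordings. Mutual information AUC (DIV 5–12) was analysed for loss versus DMSO.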

[25] = CCTE_Shafer_MEA_dev_correlation_coefficient_mean: CCTE's Neural Network Formation Assay for Mean Correlation Coefficient, Shafer Lab (AID 2284093; active means hit-call score of the fitted dose curve at least 0.9, where 1 is the maximum; inactive means score below 0.9)
Procedure, shortened: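 Spontaneous activity recorded on days 5, 7, 9 and 12 post-plating; pairwise spike correlations are averaged across active electrodes and collapsed to an area-under-curve. Rat cortical cultures are dosed from plating through 12 days, with compound renewed at media changes.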

Measured: AC50

Sequence of Cellular tumor antigen p53 (Homo sapiens) (P04637 whole entry, looked up): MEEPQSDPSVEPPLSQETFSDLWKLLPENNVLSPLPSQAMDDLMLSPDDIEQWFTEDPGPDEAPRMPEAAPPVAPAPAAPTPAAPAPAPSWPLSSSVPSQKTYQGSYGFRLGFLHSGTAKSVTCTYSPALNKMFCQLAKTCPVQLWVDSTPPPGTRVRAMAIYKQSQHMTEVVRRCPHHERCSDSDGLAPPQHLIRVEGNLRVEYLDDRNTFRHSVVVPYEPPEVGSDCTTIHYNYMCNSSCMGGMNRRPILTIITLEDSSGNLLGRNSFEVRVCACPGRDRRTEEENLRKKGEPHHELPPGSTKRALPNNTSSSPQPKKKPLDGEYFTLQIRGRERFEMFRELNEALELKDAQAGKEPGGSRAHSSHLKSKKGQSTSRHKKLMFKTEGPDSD

OCc1ccccn1
inactive: [1] | [2] | [3] | [4] | [5] | [6] | [7]

CN=C(NC#N)NCCSCc1csc(N=C(N)N)n1
inactive: [1] | [2] | [3] | [4] | [5] | [7]

N#Cc1ccc2c(c1)N(CCCN1CCC(O)CC1)c1ccccc1S2
active: [2] 40.4 µM | [5] 35.4 µM | [7] 25.1 µM
inactive: [1] | [3] | [4] | [6]

NCCCCCC(=O)O
inactive: [1] | [2] | [3] | [4] | [5] | [6] | [7]

CC(C)(O)C(=O)O
inactive: [1] | [2] | [3] | [4] | [5] | [7]

Cc1cc(C(C)(C)C)c(O)c(C)c1CC1=NCCN1
inactive: [1] | [2] | [3] | [4] | [5] | [6] | [7]

c1ccc(CN(CC2=NCCN2)c2ccccc2)cc1
inactive: [1] | [2] | [3] | [4] | [5] | [7]

C=CCOc1ccc(CC(=O)O)cc1Cl
inactive: [1] | [2] | [3] | [4] | [6] | [7]

N#C/C(=C1\SCC(c2ccccc2Cl)S1)n1ccnc1 (stereo unspecified)
inactive: [1] | [2] | [3] | [4] | [5] | [7]

CC(NNC(=O)c1ccccc1)c1ccccc1 (stereo unspecified)
inactive: [1] | [2] | [3] | [4] | [5] | [7]

CC(=O)O[C@@H]1C(=O)O[C@@H]2[C@H]1OC(=O)[C@@H]2OC(C)=O
inactive: [1] | [2] | [3] | [4] | [6] | [7]
active: [5] 36.7 µM

c1cc2ccc3ccc4ccc5cccc6c(c1)c2c3c4c56
active: [2] 1.94 µM | [5] 2.79 µM
inactive: all other assays above
